In the library only some 12% were active in any assay of this set; here they are far more common.
Sfp inh: qHTS Assay for Inhibitors of Bacillus subtilis Sfp phosphopantetheinyl transferase (PPTase). Biochemical Sfp PPTase activity, qHTS. Potency, µM, for the others: largest response in the series, negative = inhibition, usual class: inhibitors. hit rate 3.5% among 310,000. AID 1490, 2009;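 note: the enzyme is Sfp with the accession as filed and its product quenches rhodamine fluorescence; 0% = enzyme reaction without inhibitor and -100% = no enzyme wells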
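Sfp 15 nM + cpd, 15 min RT; start w/ rhodamine-CoA 5 uM, BHQ-2-YbbR 12.5 uM (final); 50 mM Hepes pH 7.6, 10 mM MgCl2, 0.01% NP-40, 0.01% BSA; read 525/598 nm at 0 and 30 min.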
G9a inh: qHTS Assay for Inhibitors of Histone Lysine Methyltransferase G9a; Histone-lysine N-methyltransferase EHMT2 (Homo sapiens), Q96KQ7; G9a H3K9 monomethylation, AlphaScreen, 2 h; Potency, µM (highest dose often 102 µM), inactives show at the highest dose activity, negative = inhibition, most hits filed as inhibitors; hit rate 8.8% among 350,000; AID 504332, 2011; note: % is set by controls: 0 for no effect and ±100 for the full control effect; nearly all actives have a fitted effect of over 75% in size
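Signal arises when biotinylated H3K9 peptide, once monomethylated, bridges streptavidin donor and antibody-captured acceptor beads. Enzyme at 20 nM was preincubated 15 min with test compounds; peptide 500 nM and SAM 20 uM then reacted for 2 h.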
HP1b binding inh: HTS for Inhibitors of HP1-beta Chromodomain Interactions with Methylated Histone Tails. AlphaScreen HP1-beta / biotin-H3K9me3 peptide binding. AID 540317, 2011. Chromobox protein homolog 1 (Homo sapiens), P83916. hit rate 0.56% among 390,000. Potency, µM (series often up to 114 µM), for the others: at the top dose activity change, negative = inhibition, hits mostly inhibitors; note: nearly all actives have a fitted effect of over 70% in size
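HP1-beta protein (50 nM final) preincubated 30 min at room temperature with biotinylated H3(1-18)K9me3 peptide (50 nM) in PBS pH 7.4, 0.01% Tween-20, then compound added for 30 min. AlphaScreen streptavidin donor/nickel chelate acceptor beads (10 ug/mL final), 30 min dark, luminescence read.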
JMJD2A Tudor: qHTS Assay for Inhibitors of JMJD2A-Tudor Domain; Lysine-specific demethylase 4A (Homo sapiens), O75164; AlphaScreen JMJD2A-Tudor / H3K4me3 peptide binding; Potency, µM (doses to about 114 µM), for inactives: at the top dose activity change, negative = inhibition, actives largely listed as inhibitors; hit rate 4.4% among 390,000; note: % is set by controls: 0 for no effect and ±100 for the full control effect; nearly all actives have a fitted effect of over 50% in size
TDP1 block: qHTS Assay for Inhibitors of Tyrosyl-DNA Phosphodiesterase (TDP1); Tyrosyl-DNA phosphodiesterase 1 (Homo sapiens), Q9NUW8; recombinant TDP1, AlphaScreen DNA substrate cleavage; Potency, µM (series often up to 130 µM), inactives show at the top dose activity change, negative = inhibition, usual class: inhibitors; hit rate 0.28% among 350,000; AID 485290, 2010; note: % is set by controls: 0 for no effect and ±100 for the full control effect; nearly all actives have a fitted effect of over 40% in size
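Signal: AlphaScreen proximity between streptavidin donor and anti-FITC acceptor beads on intact substrate. Reaction: Tdp1 1 nM, substrate 15 nM final, 5 min RT after 15 min compound preincubation.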
BAZ2B block: qHTS Assay for Inhibitors of BAZ2B. Bromodomain adjacent to zinc finger domain protein 2B (Homo sapiens), Q9UIF8. AlphaScreen BAZ2B-H3K14Ac peptide displacement. Potency, µM (highest dose often 114 µM), without a hit: top-dose activity change, negative = inhibition, hits mostly inhibitors. hit rate 4.4% among 360,000. AID 504333, 2011; note: % is set by controls: 0 for no effect and ±100 for the full control effect; nearly all actives have a fitted effect of over 60% in size
Target sequence (Q9UIF8 whole entry, looked up, the tested form may be a part): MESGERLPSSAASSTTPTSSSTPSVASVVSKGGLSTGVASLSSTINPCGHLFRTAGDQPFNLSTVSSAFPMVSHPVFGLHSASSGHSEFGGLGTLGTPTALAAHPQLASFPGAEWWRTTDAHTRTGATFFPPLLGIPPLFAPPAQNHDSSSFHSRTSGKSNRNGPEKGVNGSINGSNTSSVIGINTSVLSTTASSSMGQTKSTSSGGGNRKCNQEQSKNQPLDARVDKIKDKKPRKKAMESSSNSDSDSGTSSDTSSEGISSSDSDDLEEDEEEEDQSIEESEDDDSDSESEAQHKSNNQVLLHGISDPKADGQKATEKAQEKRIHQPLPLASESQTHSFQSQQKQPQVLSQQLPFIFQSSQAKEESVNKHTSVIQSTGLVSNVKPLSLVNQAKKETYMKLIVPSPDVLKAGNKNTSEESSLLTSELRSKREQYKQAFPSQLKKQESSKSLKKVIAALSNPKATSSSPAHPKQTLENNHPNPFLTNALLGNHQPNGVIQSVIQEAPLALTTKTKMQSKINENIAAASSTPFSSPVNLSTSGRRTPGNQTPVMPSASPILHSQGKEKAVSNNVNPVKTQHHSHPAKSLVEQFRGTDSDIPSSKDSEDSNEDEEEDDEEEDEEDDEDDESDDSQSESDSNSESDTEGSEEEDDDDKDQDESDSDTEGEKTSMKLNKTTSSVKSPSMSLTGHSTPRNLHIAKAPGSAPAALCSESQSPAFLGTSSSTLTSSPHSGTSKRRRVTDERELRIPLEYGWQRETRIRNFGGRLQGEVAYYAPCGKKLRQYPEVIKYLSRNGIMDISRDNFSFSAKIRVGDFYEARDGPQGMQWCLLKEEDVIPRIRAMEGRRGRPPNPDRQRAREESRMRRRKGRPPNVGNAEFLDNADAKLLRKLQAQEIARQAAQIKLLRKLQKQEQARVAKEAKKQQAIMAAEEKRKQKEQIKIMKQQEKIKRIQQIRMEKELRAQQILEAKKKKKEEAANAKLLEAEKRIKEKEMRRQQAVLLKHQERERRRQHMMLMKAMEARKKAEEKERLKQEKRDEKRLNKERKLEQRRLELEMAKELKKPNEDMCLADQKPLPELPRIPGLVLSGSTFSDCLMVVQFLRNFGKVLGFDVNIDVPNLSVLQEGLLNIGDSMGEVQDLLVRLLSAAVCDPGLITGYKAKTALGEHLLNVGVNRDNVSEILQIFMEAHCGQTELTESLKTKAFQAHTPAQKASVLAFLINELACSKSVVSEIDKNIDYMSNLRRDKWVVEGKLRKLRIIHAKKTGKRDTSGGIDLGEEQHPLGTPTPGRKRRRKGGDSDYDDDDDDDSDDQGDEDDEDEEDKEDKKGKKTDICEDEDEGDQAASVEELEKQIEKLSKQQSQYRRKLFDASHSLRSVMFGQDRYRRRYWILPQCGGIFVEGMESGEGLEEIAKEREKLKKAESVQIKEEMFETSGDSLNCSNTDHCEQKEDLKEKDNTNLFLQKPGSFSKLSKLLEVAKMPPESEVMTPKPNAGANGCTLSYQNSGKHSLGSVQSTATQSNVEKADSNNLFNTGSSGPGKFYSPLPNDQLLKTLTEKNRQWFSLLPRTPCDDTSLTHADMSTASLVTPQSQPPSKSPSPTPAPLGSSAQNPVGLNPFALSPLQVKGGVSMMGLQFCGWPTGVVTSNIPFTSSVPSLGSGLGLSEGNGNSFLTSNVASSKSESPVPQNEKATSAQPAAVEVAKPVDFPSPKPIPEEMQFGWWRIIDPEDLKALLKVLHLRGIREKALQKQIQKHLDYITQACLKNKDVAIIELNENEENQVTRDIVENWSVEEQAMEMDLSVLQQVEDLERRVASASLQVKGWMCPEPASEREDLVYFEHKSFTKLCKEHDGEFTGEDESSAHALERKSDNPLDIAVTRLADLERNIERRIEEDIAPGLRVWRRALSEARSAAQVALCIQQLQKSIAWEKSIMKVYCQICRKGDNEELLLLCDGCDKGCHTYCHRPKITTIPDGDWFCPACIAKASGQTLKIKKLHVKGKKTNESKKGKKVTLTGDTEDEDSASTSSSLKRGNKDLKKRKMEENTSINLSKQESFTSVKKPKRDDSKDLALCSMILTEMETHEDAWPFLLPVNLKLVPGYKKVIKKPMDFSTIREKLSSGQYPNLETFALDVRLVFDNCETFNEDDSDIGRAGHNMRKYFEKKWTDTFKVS
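In this displacement format the biotinylated H3(5-23) peptide acetylated at Lys14 serves as ligand at 50 nM, with BAZ2B at 50 nM in PBS pH 7.4 containing 0.01% Tween-20. Donor and acceptor beads are 10 ug/mL final.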
Numbers without * were called inactive; ? = inconclusive; / = not tested or not shown; [ ] = another dose, or the depositor's remark. Calls come from the whole dose curve; as a rule, active = well fitted curve in the direction sought with a large enough effect; inconclusive = small, poorly fitted or top-dose-only effect, or another doubt; inactive = no such curve, though single readings can be large; an effect the other way counts as inactive or inconclusive. Potency is the fitted concentration of half-maximal effect.

SMILES | Sfp inh | G9a inh | HP1b binding inh | JMJD2A Tudor | TDP1 block | BAZ2B block
Cc1cccc(C)c1NCC(=O)N1CCN(Cc2ccccc2)CC1 | 10% | 20%[2.33 µM] | 30% | 1% | / | 10%
O=C(COC(=O)c1cnccn1)c1ccccc1 | 16% | -8% | 28% | -17% | 6% | -10%
COc1ccc([C@]23Cc4cc(OC)c(OC)cc4C(O2)c2c(cc(C)n(Cc4ccccc4)c2=O)O3)cc1 | -9% | -4%[2.33 µM] | / | / | / | 11µM*
O=C(CCCc1ccccc1)c1ccccc1 | 3% | 198% | 222% | 146% | 35µM* | 157%
COc1ccc(O[C@H]2C=C[C@@H](c3ccccc3)O[C@H]2COC(=O)CC/C(C)=N/OCC[C@@H]2C=C[C@H](OC(C)=O)[C@H](COC(C)=O)O2)cc1 | -1% | / | / | / | 5%[21 µM] | /
COc1ccc(C(=O)COC(=O)/C=C/c2ccccc2)cc1 | 18% | 52% | 35% | 0% | 3% | 3%
Cc1noc(C)c1C(=O)NCC(=O)Nc1ccccc1Br | / | / | 27% | -14% | 0% | /
O=C1C2C(C(=O)N1/N=C/c1cc(Br)cc([N+](=O)[O-])c1O)C1C=CC2C12CC2 (configuration not stated) | 16% | ? | ? | 79µM* | -3% | ?
O=C(Cn1c(=S)[nH]c2ccccc21)c1ccccc1 | -18% | 3.5µM* | 42% | ? | 3% | -1%
N#Cc1nc(-c2ccc(Cl)cc2)oc1NCc1ccco1 | 11% | -8%[12.7 µM] | -31% | -8%[11.4 µM] | 5% | -31%
Cc1occc1-c1nnc(-c2cc([N+](=O)[O-])cc([N+](=O)[O-])c2)o1 | ? | 32µM* | -5% | -34% | 0% | ?
Cc1ccc(N=Nc2c(=O)[nH]n3c(=O)cc(C)[nH]c23)cc1 | 1% | ? | -17% | ? | 1% | 50µM*
COc1ccc(OC)c(NC(=O)c2nc(SCc3ccc(F)cc3)ncc2Cl)c1 | / | -9%[59 µM] | 51% | -9% | -2% | -14%
CC(=O)Nc1ccc(NC(=O)C(C)OC(=O)CC2CCCC2)cc1 (configuration not stated) | / | 10%[12.7 µM] | 8% | -10% | / | 13%
CC(C)c1ccc(S(=O)(=O)/N=C2/C=C(Sc3ncn[nH]3)C(=O)c3ccccc32)cc1 | 2µM* | 1.6µM* | 18µM* | 7.1µM* | 7% | 45µM*
CCOC(=O)C1CCN(S(=O)(=O)c2ccc3[nH]c4c(c3c2)CCCC4)CC1 | 5% | ? | ? | 22µM* | 8% | ?
O=C(NCc1ccccc1Cl)c1cc2cccc3c2n1CCS3 | / | 2%[59 µM] | 50% | 11% | 6% | 9%
COC(=O)c1cc(=O)nc2sc(-c3cccs3)nn12 | 15% | 2%[12.7 µM] | 30% | -13% | 2% | 0%
N[C@](CC1c2ccccc2Oc2ccccc21)(C(=O)O)[C@H]1C[C@@H]1C(=O)O | ? | 17%[59 µM] | / | / | 4% | /
CC(C)n1c(=S)[nH]c2ccccc21 | 79µM* | ? | -19% | 79µM* | 2% | -22%
Cc1ccc(-c2nnn(CC(=O)N(Cc3ccco3)C(C(=O)NC(C)(C)C)c3ccc(C)o3)n2)o1 (configuration not stated) | -1% | -6% | 36% | ? | 5% | -27%
CC(=O)Nc1ccc(C(=O)NNC(=O)c2cc([N+](=O)[O-])cc([N+](=O)[O-])c2)cc1 | 8% | -32% | 14% | -8% | 4% | -23%
Cn1cccc1/C=C(/C#N)C(N)=S | -2% | ? | -6% | -24% | 5% | ?
O=C(NCCc1ccc(Cl)cc1)c1ccc(Cn2c(=O)c3cccn3c3cccnc32)cc1 | / | ? | 1% | ? | -8% | ?
CC(Sc1ccc2c(c1)OCCO2)C(=O)Nc1ccc(N2CCOCC2)cc1 (configuration not stated) | 2% | 50µM* | 24% | -7% | 8% | -10%
SMILES | Sfp inh | G9a inh | HP1b binding inh | JMJD2A Tudor | TDP1 block | BAZ2B block
Cc1ccc(S(=O)(=O)N2CCOCC2)cc1NC(=O)CSc1ccc(Cl)cc1 | / | -4%[59 µM] | 21% | -12% | / | 7%
Cc1ccc(N/N=C2\CC(=O)c3ccccc32)cc1Cl | -14% | / | / | / | / | 11µM*
CCN(C[C@H]1N[C@@](CC)(C(=O)OC)[C@H]2C(=O)N(Cc3ccccc3)C(=O)[C@@H]12)C(=O)c1ccc(C)cc1 | / | / | 41% | -8% | 1% | /
COc1ccc(CN2c3cc(S(=O)(=O)N4CCOCC4)ccc3N3CCCC32)cc1 (configuration not stated) | 1% | 4%[12.7 µM] | 18% | -17% | 4% | 6%
COC(=O)CSc1nc(N)c2c3c(sc2n1)C(c1ccccc1)SC(c1ccccc1)C3 (configuration not stated) | 40µM* | ? | 48% | 7% | 8% | 7%
Nc1ncnc(N2CCOCC2)n1 | / | / | 21% | -11% | / | /
COc1cc(/C=C2/C(=O)N(c3ccc(Br)cc3)N=C2C)cc([N+](=O)[O-])c1O | -11% | 79µM* | / | / | / | -33%
COC(=O)CN1C(=O)[C@H]2[C@@H](c3ccc(C)o3)N3C(=O)CN(CC4CC4)C(=O)[C@@]3(C)[C@H]2C1=O | ? | 50µM* | 44% | -29% | / | -6%
CCOC(=O)C(NC(=O)CC(C)C)(Nc1sc(C)c(CC)c1C#N)C(F)(F)F (configuration not stated) | 14% | 10%[59 µM] | 29% | -23% | 3% | 5%
Cc1cccc(NC(=O)CN2CCN(C(=O)c3cccc(-n4cnnn4)c3)CC2)c1C | / | ? | 18% | -8% | 1% | 1%
Cc1ccc(Nc2c(-c3ccc(N(C)C)cc3)nc3ccccn23)cc1 | / | ? | ? | 7.9µM* | 10% | -20%
Cc1cc(Nc2cccc(F)c2)nc(NCc2ccccc2)n1 | 56µM* | 5%[59 µM] | 13% | -23% | 3% | -12%
CCOC(=O)C(NC(=O)CCl)(Nc1sc(C)c(CC)c1C#N)C(F)(F)F (configuration not stated) | -8% | 25µM* | 43% | -12% | 3% | -6%
Cc1c(C(=O)N2CCN(Cc3ccccc3)CC2)oc2c1C(=O)CC(C)(C)C2 | -28% | 35µM* | 18% | -17% | 9% | 79µM*
N#Cc1nc(COc2ccccc2)oc1N1CCOCC1 | -1% | -3%[12.7 µM] | 21% | 3% | 4% | -5%
CO[C@H]1OC2O[C@@]3(C)CC[C@H]4[C@H](C)CC[C@@H]([C@H]1C)[C@@]24OO3 (some centres not stated) | 21% | 3%[59 µM] | / | / | 4% | /
O=C1CN(C(=S)NC(=O)c2ccc(-c3ccccc3)cc2)CCN1 | -3% | ? | 25% | -19% | 3% | -32%

Screening results as filed in PubChem.
